Screening results (PubChem BioAssay)
Hits are enriched below; roughly 5.1% of the tested compounds scored in any of these assays.
S1P4 agonist: human S1P4 receptor agonism. O95977. S1P4-expressing cell line, agonist reporter assay. activation, % at 4.98 µM. 0.35% of 220,000 active; in the data active means activation above about 11%;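 further: 0% = DMSO vehicle and 100% = reference agonist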
S1P4 antagonist: human S1P4 receptor antagonism; 0.26% of 220,000 active; O95977; inhibition, % at 4.98 µM; S1P4-expressing cells, antagonist mode, reporter read-out; in the data active means inhibition above about 29%;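 further: 0% = wells stimulated with agonist and 100% = vehicle wells without agonist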
KCC2 mod: modulates chloride dependent transport by human KCC2 | AID 1456 | B-score of Tl+ flux slope (higher = more flux/activation; lower = inhibition) at 10 µM | Q9H2X9 | 2.2% of 190,000 active | KCC2 cells, thallium flux FluoZin-2 fluorescence;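 active means thallium flux slope and its plate-corrected score both differing from the plate sample mean at a set confidence after two filtering rounds, in either direction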;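 further: slope of fluorescence scaled to starting intensity during 10 to 20 s after thallium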
RAM inhibit: blocks the yeast RAM network; 1.8% of 190,000 active; S. cerevisiae dse1pr::URA3 reporter, 5-FOA growth OD615, 2 d; analog-sensitive cbk1-as2 kinase mutant strain; inhibition, % at 50 µM;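 active means inhibition above a set limit, 3 SD over mean compound inhibition, cut at about 8.4% in these data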;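 further: 0% = DMSO-only wells with no growth and 100% = 10 µM 1-NA-PP1 full growth; inhibition rescues growth on 5-FOA so higher OD means more RAM inhibition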
ROMK primary: modulates human ROMK potassium channel activity; AID 1918; Tet-inducible ROMK, thallium flux fluorescence; actives lie on both sides; 2% of 130,000 active; P48048; B-score at 10 µM;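 active means signal ratio slope over the read window, or its plate-corrected B-score, at least 3 SD from the plate mean, either direction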;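 further: B-score of the F/F0 ratio slope over 7 to 12 s after thallium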
S1P3 antagonist: S1P3 (human) receptor antagonism | Q99500 | CHO S1P3 NFAT-BLA reporter, FRET fluorescence, antagonist mode | inhibition, % at 4.98 µM | 0.27% of 170,000 active;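 active means inhibition above the plate cutoff, the mean inhibition of test wells on that plate plus 3 SD, cut at about 28% in these data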;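 further: cells challenged with S1P at its EC80 of 0.8 µM; blue over green emission ratio from cleaved BLA substrate after 4 h stimulation; 0% = S1P-stimulated wells and 100% = unstimulated DMSO-only wells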
Target sequence (Q99500 whole entry, looked up): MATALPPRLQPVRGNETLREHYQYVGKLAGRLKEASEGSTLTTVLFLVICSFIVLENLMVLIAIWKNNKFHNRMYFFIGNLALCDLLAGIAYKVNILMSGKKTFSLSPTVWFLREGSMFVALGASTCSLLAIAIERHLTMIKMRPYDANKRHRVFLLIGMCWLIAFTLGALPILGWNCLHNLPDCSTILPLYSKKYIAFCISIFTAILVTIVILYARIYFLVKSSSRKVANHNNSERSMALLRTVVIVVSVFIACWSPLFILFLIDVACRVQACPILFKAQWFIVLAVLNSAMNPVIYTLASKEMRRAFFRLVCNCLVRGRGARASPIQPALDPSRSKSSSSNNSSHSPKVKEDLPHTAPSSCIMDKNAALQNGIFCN
KCC2 secondary: KCC2 (human) modulation, secondary assay | shares compounds with KCC2 mod | HEK293-KCC2, thallium flux, FluoZin2 fluorescence; hits give high values | normalised thallium flux (F/F0 slope) at 10 µM | 15% of 3,700 active | AID 1713;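 active means thallium flux slope above the same plate's solvent-only control mean plus 3 SD; inconclusive means the two replicate wells disagree; inactive means no significant difference from solvent-only control wells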
KCC2 bumet counter: thallium flux despite bumetanide block in KCC2 cells, secondary assay 3; shares compounds with KCC2 mod; HEK293-KCC2 + bumetanide/ouabain, thallium flux FluoZin2; hits give high values; normalized thallium flux at 10 µM; 49% of 3,700 active;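 active means thallium entry rate above the same plate's blocked-transporter control wells by more than 3 SD; inconclusive means the two repeat wells disagree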;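 further: raw slope of fluorescence over initial fluorescence between 10 and 20 s after thallium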
KCC2 secondary2: KCC2 (human) modulation, second secondary assay | 23% of 3,700 active | HEK293-KCC2, thallium flux FluoZin2 fluorescence; actives lie on both sides; F/F0 rise rate, 10–20 s post-thallium | shares compounds with KCC2 mod | normalized thallium flux at 10 µM | AID 1715;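 active means thallium flux slope more than 3 SD above or below the plate's solvent-only control mean, mostly below; inconclusive means the two repeat wells disagreed; inactive means no significant shift from solvent-only controls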;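 further: raw slope with 0.1% DMSO as baseline and bumetanide as block control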
HEK counter1: acts in parental HEK cells, KCC2 counter-screen | shares compounds with KCC2 mod | HEK293 parental cells, thallium flux FluoZin2, ouabain; baseline-ratio fluorescence slope, 10–20 s after thallium | thallium flux rate (normalised fluorescence) at 10 µM | 46% of 3,700 active;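 active means thallium flux rate significantly above the same plate's solvent-only control wells, beyond their mean plus 3 SD; inconclusive means the two replicate wells gave conflicting results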
KCC2 retest ouab: confirmation of human KCC2 modulators with ouabain. shares compounds with KCC2 mod. HEK293-KCC2, thallium flux FluoZin2 fluorescence; bidirectional: low = inhibitor, high = activator. raw Tl+ flux slope (below DMSO = inhibition, above = activation) at 10 µM. 48% of 3,700 active. AID 1717;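 active means thallium flux slope beyond 3 SD from same-plate DMSO control mean in most replicates, usually higher, sometimes lower; inconclusive means repeat tests gave conflicting results; inactive means no significant difference from controls in most replicates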;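 further: slope of initial-normalized fluorescence between seconds 10 and 20 after thallium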
HEK counter2: acts in parental HEK cells, second KCC2 counter-screen | shares compounds with KCC2 mod | 33% of 3,700 active | AID 1718 | HEK293 parental, thallium flux FluoZin-2 fluorescence slope | thallium flux slope at 10 µM;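 active means thallium flux slope above the same plate's solvent-control mean plus 3 SD in both duplicate wells; inconclusive means duplicate wells that disagreed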;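 further: run without ouabain in cells lacking the KCC2 cotransporter; slope of fluorescence scaled to its starting value between 10 and 20 s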
* marks the source's active call; other numbers are inactive results; ? = inconclusive; . = no result shown.

SMILES	S1P4 agonist	S1P4 antagonist	KCC2 mod	RAM inhibit	ROMK primary	S1P3 antagonist	KCC2 secondary	KCC2 bumet counter	KCC2 secondary2	HEK counter1	KCC2 retest ouab	HEK counter2
Cc1ccc(/C=C2/SC(=O)NC2=S)o1	-0.8	-2.5	93.7*	1.1	0.39	-5.0	?	0.0704*	0.0985*	0.103*	0.0936*	0.0991*
CC(C)(C)C(=O)NNC(=O)COc1ccc2ccccc2c1Br	-0.7	-5.5	7.8*	0.6	-1.66	14.2	0.00711	0.0203*	0.0287	0.0106*	0.0274*	?
CC(=O)N1CCN(C(=O)CSc2nc3c(cnn3-c3ccccc3)c(=O)[nH]2)CC1	1.8	-3.0	-0.501	0.9	-0.394	.	.	.	.	.	.	.
CCOc1ccc(C(=O)Nc2ccccc2-c2ccccc2)cc1Cl	-1.0	-2.8	0.109	3.9	0.349	.	.	.	.	.	.	.
S=c1[nH]nc(-c2ccco2)n1/N=C/c1ccc(Cl)cc1	-1.0	-0.1	4.11*	2.0	0.761	5.2	0.0148*	0.146*	0.0315	0.0534*	0.0737*	0.0131*
CSc1ccc(/C=N/NC(=O)CN2CCN(Cc3ccc(C)cc3)CC2)cc1	-1.4	-14.1	-1.38	0.9	.	0.8	.	.	.	.	.	.
Cc1nn(C)cc1CN(C)C(=O)c1cc(COc2ccc(F)cc2F)on1	-0.4	-7.3	.	-0.4	1.46	-2.2	.	.	.	.	.	.
O=C(Nc1ccccc1-c1nc2ccccc2s1)C1=COCCO1	-0.4	-21.9	-0.225	2.9	-0.237	-6.9	.	.	.	.	.	.
CC(C)C1Nc2ccc(C(=O)O)cc2C2C=CCC21 (stereo unspecified)	2.9	-9.3	2.45	2.9	1.19	-4.7	.	.	.	.	.	.
CCOC(=O)c1c(NC(=O)CC2SC(N)=NC2=O)sc2c1CCCC2 (stereo unspecified)	0.6	-11.9	-3.78*	3.5	.	.	0.00659	0.00475	0.0301	?	0.0189	0.00979
COCCCN(C(=S)NC(=O)C12CC3CC(CC(C3)C1)C2)c1c(N)n(Cc2ccccc2)c(=O)[nH]c1=O	0.0	-0.8	-0.0726	3.8	-0.0291	-2.5	.	.	.	.	.	.
O=S(=O)(CCCc1ccccc1)c1ncn[nH]1	-0.6	-15.2	4.67*	1.2	.	8.2	0.00698	0.00435	0.0314	0.00655	0.0173	0.0093
CCOC(=O)CC1C(=O)NCCN1c1nc2c(C)cccn2c(=O)c1/C=C1\SC(=S)N(CC(C)C)C1=O (stereo unspecified)	0.2	-2.4	-9.05*	.	.	21.1	0.000693*	-0.00591*	0.0138*	-0.00232*	-0.00164*	0.00405*
CCCn1nnc(NC(=O)c2ccc(F)cc2)n1	0.1	-14.5	-4.12*	-0.1	.	.	?	?	0.0299	0.00696	0.0242	0.0103
O=C(NNC1=C(C(=O)C(F)(F)F)CCC1)c1ccccc1O	0.3	-2.9	-1.92	1.9	1.15	.	.	.	.	.	.	.
CC(C)Cc1cc(C(=O)Nc2sc3c(c2C#N)CCCC3)no1	-1.1	7.5	4.07*	9.9*	.	29.1	0.0123	0.0188*	0.0367	?	?	?
CCC(=O)Nc1sc2c(c1C#N)CCCCC2	2.5	2.0	0.00169	0.9	0.781	.	.	.	.	.	.	.
Cc1nc2c(oc3ccc(Cl)cc32)c(=O)[nH]1	0.2	3.3	-1.36	.	-0.0554	0.2	.	.	.	.	.	.
Cc1[nH][nH]c(=O)c1C(c1ccc(-c2ccc(F)cc2)o1)c1c(C)[nH][nH]c1=O	1.3	-6.2	-5.17*	-0.9	-1.83	-8.6	0.0174	0.00462	0.0251*	0.00745	0.0133	0.0106
